Hits are enriched below; roughly 2.8% of the tested compounds scored in any of these assays.
ATXN2 expr inh: reduces ATXN2 reporter expression in HEK-293 cells; AID 1745845; 360,000 compounds, 0.72% hits; Potency, µM (series often up to 57 µM), for the others: top-dose activity change, negative = inhibition, usual class: inhibitors; HEK-293 ATXN2-luciferase reporter, luminescence, 24 h; note: % is set by controls: 0 for no effect and ±100 for the full control effect; nearly all actives have a fitted effect of over 55% in size
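qHTS (up to 57 uM final) was run with 24 h compound exposure of reporter cells at 37 °C. Each well was multiplexed: SteadyGlo luminescence measured ATXN2-luciferase expression after a fluorogenic Gly-Phe-AFC viability readout (25 uM final).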
HepG2 viability: counter-screen for TGF-b inhibitors: cytotoxicity in HepG2 cells. AID 588856. HepG2 CAGA-GFP viability, ATP luminescence, 18 h. Potency, µM (highest dose often 46.1 µM), inactives show at the highest dose activity change, negative = cytotoxicity, most hits filed as cytotoxic. 410,000 compounds, 0.76% hits
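HepG2 CAGA-GFP cells (1000/well, DMEM with 1% FBS) received compound, then TGF-beta at 500 pg/mL final, and were incubated 18 hours at 37 degrees C. Viability was read by CellTiter-Glo luminescence. Media-only wells were set as complete cell-killing and DMSO as no toxicity.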
HTT cytoprotect: cytoprotection in Huntington HTT-Q103 PC12 cell model; PC12 HTT-Q103 induced, cytoprotection, ATP luminescence, 40 h; Potency, µM (top dose mostly 56.4 µM), without a hit: cytoprotection (ATP increase), usual class: activators; 230,000 compounds, 0.14% hits; note: % of control where 0% means no effect; nearly all actives have a fitted effect of over 45% in size
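Compounds were screened for protection of PC12 cells against cell death after tebufenozide induction (100 nM final) of mutant Huntingtin exon 1 (Q103) fused to GFP.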
S2 tox: reduces viability in counter-screen for ATXN expression inhibitors; S2 cells (HEK-293 line with an ATXN2-luciferase reporter) viability, CellTiter-Fluor protease fluorescence, 24 h; Potency, µM (series often up to 56.7 µM), actives largely listed as cytotoxic; 400,000 compounds, 0.49% hits; AID 651635; note: nearly all actives have a fitted effect of over 40% in size
TGFb inhibitor: TGF-b pathway inhibition; HepG2 CAGA-GFP TGF-b/SMAD3 reporter, GFP fluorescence, 18 h; TGF-beta stimulated, 500 pg/mL final; 410,000 compounds, 1.2% hits; Potency, µM (highest dose often 46.1 µM), inactives show at the top dose activity, negative = inhibition, usual class: inhibitors; note: % is set by controls: 0 for no effect and ±100 for the full control effect; nearly all actives have a fitted effect of over 65% in size
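Using HEPG2 CAGA-GFP reporter cells at 1000 cells/well, we pinned test compounds, stimulated with recombinant TGF-beta (500 pg/mL final) and measured total well GFP after 18 h.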
HttQ103 aggreg: mutant huntingtin aggregation inhibition; PC12 HttQ103-GFP aggregates, Acumen cytometry, 40 h; 220,000 compounds, 1.1% hits; Potency, µM (doses to about 46.1 µM), for inactives: top-dose activity change, negative = inhibition, usual class: inhibitors; AID 1688; note: % is set by controls: 0 for no effect and ±100 for the full control effect; nearly all actives have a fitted effect of over 60% in size
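Compounds (qHTS titration) were added to PC12 cells expressing an ecdysone-driven HTT exon 1 Q103–GFP fusion after induction with 100 nM tebufenozide. Aggregate formation was measured as GFP objects in cell lysates.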
* = called active by the depositor; i = inactive; ? = inconclusive; nt = no result shown; ! = not confirmed by another sample; [ ] = dose if it differs, or a comment. Calls come from the whole dose curve; as a rule, active = well fitted curve in the direction sought with a large enough effect; inconclusive = small, poorly fitted or top-dose-only effect, or another doubt; inactive = no such curve, though single readings can be large; an effect the other way counts as inactive or inconclusive. Potency is the fitted concentration of half-maximal effect.

SMILES	ATXN2 expr inh	HepG2 viability	HTT cytoprotect	S2 tox	TGFb inhibitor	HttQ103 aggreg
Cc1ccc(-c2csc(=Nc3ccccc3)n2CCCO)cc1	?	-68%	nt	?	7.1µM*	nt
CCCNC(=O)c1c(N)n(-c2ccc3c(c2)OCO3)c2nc3ccccc3nc12	-37%	0%	-25%	?	0%	3%
Fc1ccccc1Cn1c(-c2ccccc2)nc2ccccc21	?	-68%	nt	32µM*	?	nt
CC1(C)Cc2c(C#N)c(NCc3ccco3)nc(-c3ccco3)c2CO1	-13%	-48%	-24%[10 µM]	i	-9%	1µM*
COc1ccc(NC(=O)CSc2ccc3c4c(cccc24)C(=O)c2ccccc2-3)cc1	?	0%	-21%	nt	36%	?
COc1ccc(NS(=O)(=O)c2ccc(C(=O)N3CCN(c4ccc(F)cc4)CC3)cc2)cc1	?	-5%	nt	i	?	nt
CC(=O)Nc1ccc2cc3ccc(NC(C)=O)cc3nc2c1	7%	13µM*	-2%[10 µM]	nt	57%	-24%[9.22 µM]
CC[C@H](C)[C@@H](NC(=O)O[C@@H]1Cc2cc(OC)ccc2O[C@H]1c1cccc(OC)c1)C(=O)OC	nt	nt	-30%	nt	nt	nt
COc1ccc(Cl)cc1S(=O)(=O)Nc1ccc2c(c1)n(C)c(=O)n2C	48%	20µM*!	nt	i	-19%	nt
O=S(=O)(Nc1cccc2cccnc12)c1ccccc1Br	nt	-40%	nt	nt	6.3µM*	nt
CCOC(=O)C1CCN(Cc2ccc(O)c3ncccc23)CC1	-37%	7.9µM*	-35%	?	?	-8%
CC(C)(C)n1ncc2c(=O)n(Cc3cccc(F)c3)cnc21	nt	4%	nt	nt	-17%	nt
Cc1ccc(S[C@@H](CCN2CC[C@H](C)CCC2=O)c2ccccc2)cc1	-17%	-16%	nt	?	?	nt
CC1CCC(NC(=O)CCc2cn(Cc3ccccc3Cl)c3ccccc23)CC1 (stereo unspecified)	nt	-21%	nt	nt	16µM*	nt
CC(C)(C)N1C(=O)[C@H]2[C@@H]3[C@H](O)C=CC(=O)[C@H]3CC[C@H]2C1=O	nt	nt	0%[10 µM]	nt	nt	nt
COc1ccccc1N1CCN(c2nc(CNC(=O)C3CCOC(C)(C)C3)nc3ccccc23)CC1 (stereo unspecified)	nt	nt	nt	i	nt	nt
COc1cccc(-n2nnc3c(=O)n(Cc4cccc(F)c4)cnc32)c1	14%	-3%	-6%	i	-24%	-8%[9.22 µM]
Cc1ccc(S(=O)(=O)CCC(=O)Nc2cc(C)on2)cc1	nt	1%	nt	i	-8%	nt
C=CCOC(=O)C1=C(C)NC(SCC(N)=O)=C(C#N)C1c1ccc(C)cc1 (stereo unspecified)	-5%	-17%	12%[10 µM]	i	?	3%[9.22 µM]
CN(C)CCCNC(=S)NCC(c1ccc(Cl)cc1Cl)c1c[nH]c2ccccc12 (stereo unspecified)	25µM*	-159%	nt	?	?	nt
C=C(C)C(=O)/C=C/CCC/C=C/C(=O)OCC	nt	nt	28%	nt	nt	nt
CC(=O)N1CCN(c2ccc(NC(=O)c3ccc(N4CCCC4)c([N+](=O)[O-])c3)cc2Cl)CC1	?	-11%	-7%[10 µM]	?	-4%	-5%
CCOc1ccc(N(CC(=O)Nc2cccc(Cl)c2)S(=O)(=O)c2c(C)noc2C)cc1	-38%	-12%	3%	?	?	22µM*
CC(=O)CCS(=O)(=O)c1ccc(Oc2ccc(S(=O)(=O)CCC(C)=O)cc2)cc1	26%	5.6µM*	24%[10 µM]	i	?	?
COc1ccc(Nc2ncc(C(=O)Nc3ccc(F)cc3F)c3ccccc23)cc1	-20%	-35%	nt	?	13µM*	nt
SMILES	ATXN2 expr inh	HepG2 viability	HTT cytoprotect	S2 tox	TGFb inhibitor	HttQ103 aggreg
CCN(CC)CCCNC(=O)c1ccc2c(Cl)c3c(nc2c1)CCCC3	28µM*	1.6µM*!	-1%	20µM*!	13µM*	?
C=CCN=c1scc(-c2ccc3c(c2)NC(=O)CO3)n1/N=C(\C)c1ccccn1	?	-42%	-53%[10 µM]	i	11µM*	5µM*
CCOc1ccccc1N(C)C(=O)c1cc2c(=O)n(CC)c3ccccc3c2s1	nt	11µM*	6%[10 µM]	nt	?	17%[9.22 µM]
CC(=O)N(C)C1(c2ccccc2)CCN(CCC[C@]2(c3ccc(Cl)c(Cl)c3)CCCN(C(=O)c3ccccc3)C2)CC1	22µM*	nt	nt	nt	nt	nt
Cc1c(C(=O)N2CCN(C)CC2)sc2ncnc(NCC3(c4ccccc4)CCOCC3)c12	nt	nt	nt	i	nt	nt
Cc1ccc(C)c(N2CCN(C(=O)C3CCN(C(=O)c4cc5sccc5n4C)CC3)CC2)c1	nt	-19%	nt	nt	10µM*	nt
N#C/C(=C1/SCC(c2ccccc2Cl)S1)n1ccnc1 (stereo unspecified)	nt	nt	22%	nt	nt	1%
CCn1c2ccccc2c2cc(/C=N/NC(=O)c3ccncc3)ccc21	?	-34%	3%[10 µM]	?	8.9µM*	-22%[9.22 µM]
COC(=O)c1cn(NC(=O)c2cnccn2)c(=O)c2ccccc12	-6%	1%	-44%	i	-8%	8.9µM*
CCOc1ccc(NC(=O)c2ccccc2NS(=O)(=O)c2ccc(F)cc2)c([N+](=O)[O-])c1	1%	-37%	6%[10 µM]	i	?	11µM*
CCOc1ccc(C(c2c(NC(=O)c3ccccc3)sc(C)c2C)N2CCN(CCO)CC2)cc1 (stereo unspecified)	-9%	11µM*	2%[10 µM]	?	?	4%
O=C(OCC#CCSc1nnc(-c2cccc3ccccc23)o1)c1cc2ccccc2s1	47%	nt	nt	nt	nt	nt
O=C(CNC(=O)c1ccco1)N/N=C/c1cc(Br)ccc1O	?	-28%	nt	i	-3%	nt

Assay outcomes (PubChem)
